# VP16 counter – counter-screen for ROR gamma inhibitors: Gal4-VP16 reporter. actives 3.5% (n = 310,000). Potency, µM (series often up to 53.6 µM), for inactives: at the highest dose activity, negative = inhibition, usual class: inhibitors. Drosophila S2 Gal4-VP16 UAS-luciferase, luminescence, 20 h. AID 2546;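 also: Gal4-VP16 expression switched on by copper sulfate through the metallothionein promoter; nearly all actives have a fitted effect of over 50% in size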
# Luc counter – blocks Kinase-Glo luciferase, a counter-screen artifact | Q27757 | Kinase-Glo luciferase, ATP luminescence, 8 min | Potency, µM (titrated, usually from 38.3 µM), for the others: at the top dose activity change, negative = inhibition, actives largely listed as inhibitors | actives 0.28% (n = 200,000); also: nearly all actives have a fitted effect of over 60% in size
#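 Kinase-Glo luciferase light output from ATP and luciferin was measured with 10 uM ATP, within the enzyme's linear range. Buffer: 50 mM imidazole pH 7.2, 50 mM KCl, 7 mM MgCl2, 0.01% Tween 20, 0.05% BSA; luminescence read after 8 min at ambient temperature.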
# RORg inh – ROR gamma (mouse) transcription inhibition | Drosophila S2 Gal4-RORgamma UAS-luciferase reporter, 20 h | actives 5.4% (n = 310,000) | AID 2551 | P51450 | Potency, µM (doses to about 53.6 µM), inactives show at the top dose activity change, negative = inhibition, hits mostly inhibitors; also: nearly all actives have a fitted effect of over 60% in size
# Target sequence (P51450 whole entry, looked up, the tested form may be a part): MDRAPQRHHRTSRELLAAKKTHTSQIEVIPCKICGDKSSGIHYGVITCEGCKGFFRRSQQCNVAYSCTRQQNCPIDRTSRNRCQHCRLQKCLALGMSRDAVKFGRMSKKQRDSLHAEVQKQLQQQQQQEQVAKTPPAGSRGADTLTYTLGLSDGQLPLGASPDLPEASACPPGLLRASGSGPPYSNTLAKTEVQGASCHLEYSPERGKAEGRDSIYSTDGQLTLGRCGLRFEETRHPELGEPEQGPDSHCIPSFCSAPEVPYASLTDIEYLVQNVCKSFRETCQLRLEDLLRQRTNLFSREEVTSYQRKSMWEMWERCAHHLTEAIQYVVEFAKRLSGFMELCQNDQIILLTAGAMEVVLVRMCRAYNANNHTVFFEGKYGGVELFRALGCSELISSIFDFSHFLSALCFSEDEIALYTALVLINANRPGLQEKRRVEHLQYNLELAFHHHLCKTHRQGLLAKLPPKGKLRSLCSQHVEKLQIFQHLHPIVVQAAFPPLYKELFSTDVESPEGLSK
#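 A Gal4/UAS one-hybrid system in insect cells: metallothionein-promoter Gal4–ROR gamma fusion plus Photinus luciferase reporter. Copper sulfate 700 uM final, 20 hr ambient incubation, luminescent detection after 10 min with reagent.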
# * = called active by the depositor; ? = inconclusive; · = no result given; [ ] = dose if it differs, or a comment. This is a sample that favours compounds with a hit; in the whole collection about 6.2% have one here. Calls follow the shape of the dose curve; as a rule, active = well fitted curve in the direction sought with a large enough effect; inconclusive = small, poorly fitted or top-dose-only effect, or another doubt; inactive = no such curve, though single readings can be large; an effect the other way counts as inactive or inconclusive. % is scaled to controls: 0 for no effect and ±100 for the full control effect; potency is read from the fitted curve at half-maximal effect.
SMILES,VP16 counter,Luc counter,RORg inh
CC1=CC(=O)C(C(C)C)=C/C1=N/OC(=O)c1cccc([N+](=O)[O-])c1,?,-3%,1µM*
Cc1cc(NC(=O)CN(C)S(=O)(=O)c2ccc(-c3ccc(=O)[nH]n3)s2)ccc1Br,?,·,13µM*
Cc1ccc(CN(C)C2CCN(C)CC2)cc1,-1%,·,39%
CC(C)N(C(=O)NC(=O)Nc1ccccn1)S(C)(=O)=O,0%,3%,-3%[10 µM]
CCN(CC)c1ccc(/C=N/NC(=O)Cc2cccs2)c(O)c1,0.56µM*,0%,0.18µM*
CN(C)c1c(F)cc(-c2nn[nH]n2)cc1F,-6%,·,-20%
Cc1ccsc1/C=N/Nc1ccc(F)cc1F,3%,·,33%
COCCN(C(=S)Nc1cc(C)ccc1C)C(C)c1cccnc1 (stereo unspecified),-3%,-3%,12%
O=C(CSc1nnc(CNC(=O)c2cccs2)o1)Nc1ccccc1F,0%,·,-18%
N[C@@H](CO)c1nnc([C@H](CC(=O)O)NC(=O)C2CCNCC2)o1,-8%,·,-19%
CC(C)(C)N(CC#CCC1(O)c2ccccc2-c2ccccc21)CCO,-1%,-1%,-1%
O=C(O)CCCNC(=O)c1cccc(C(=O)NCCCC(=O)O)n1,-16%,-2%,3%
Cc1ccc(-c2nnc(SCC(=O)N/N=C/c3ccccc3C(=O)O)n2-c2ccc(Cl)cc2)cc1,9%,·,8%
COc1cc2c(cc1OC)CN(C(=O)CSc1nnc(C)s1)CC2,5%,-1%,?
O=C(NC(=S)Nc1ccccc1N1CCCC1)c1ccc(-c2cccc([N+](=O)[O-])c2)o1,-23%,-2%,13%
O=c1cc(CSc2ccc(Cl)cc2)nc(-c2ccccc2)[nH]1,5%,-1%,23%
C=C[C@@]1(C)CC(=O)[C@]2(O)[C@@]3(C)[C@H](O)CCC(C)(C)[C@@H]3[C@H](O)[C@H](OC(C)=O)[C@@]2(C)O1,-4%,·,3%
C=CCN1N=C(/C=C/c2ccccc2)CCC1=O,-21%,-3%,0%
COc1ccc(S(=O)(=O)N(Cc2ccccc2)Cc2nc3ccccc3c(=O)[nH]2)cc1,11µM*,-3%,13µM*
FC(F)(F)c1cccc(NC(=S)N2CCN(c3ccccc3)CC2)c1,0%,-3%,?
COc1cccc(/C=N/NC(=O)C(=O)Nc2ccccc2OC(F)(F)C(F)F)c1O,1.4µM*,1%,1µM*
O=c1c2cc(Br)ccc2[nH]c(=S)n1Cc1cccnc1,?,-3%,1.1µM*
CCN1CCN(c2nc(N(C)c3ccccc3)nc(N)c2[N+](=O)[O-])CC1,-6%,·,-8%
CCOC(=O)Nc1nc(-c2ccccc2)c(C)s1,·,-4%[7.66 µM],·
COCC1CCCC1OS(N)(=O)=O (stereo unspecified),-6%,·,-18%
SMILES,VP16 counter,Luc counter,RORg inh
CCNC(=S)NNC(=O)c1csc(C(C)C)c1,-5%,-4%,41%
COc1ccc(-c2sc(Nc3ccccc3)n[n+]2-c2ccc(F)cc2)c(OC)c1OC,-4%,·,-2%
CCOc1ccc(S(=O)(=O)N2CCCC(C(=O)Nc3cccc(C)c3)C2)cc1 (stereo unspecified),-19%,·,161%
CC1(O)N(CCC(=O)Nc2cccc(F)c2)C(=O)OC12CCCCC2 (stereo unspecified),-7%,·,13%
CCC(SC1=NCCS1)C(=O)Nc1nnc(-c2ccccc2OC)s1 (stereo unspecified),16µM*,-1%,6.3µM*
CC(=O)c1cc(F)ccc1OCC(=O)N1CCN(c2ccc(F)cc2)CC1,-5%,-6%,17%
C=CCNC(=S)NNC(=O)c1cc(O)ccc1O,-3%,1%,5%
CN(C)c1ccc(C(=O)Nc2nc3c(s2)CCCC3)cc1,11µM*,?,5.6µM*
CC(=O)NCCC(=O)Nc1sc2c(c1-c1nc3ccccc3[nH]1)CCCC2,1%,-4%,-17%
CC(=O)OCC[C@H](NS(=O)(=O)OCC(Cl)(Cl)Cl)c1ccccc1,-4%,·,-25%
Cc1ccc(C)c(NC(=S)N(CCc2ccncc2)C(C)C)c1,-8%,·,11µM*
Cn1c(/C=C/c2ccc(Cl)cc2Cl)c([N+](=O)[O-])c(=O)n(C)c1=O,?,·,11µM*
c1ccc(CC2CCN(c3ncnc4sccc34)CC2)cc1,4µM*,2%,10µM*
C/C(=N\NC(=O)c1ccc(C)cc1C)c1ccc(-n2ccnc2)cc1,-5%,2%,-17%
O=C(CSc1nc(C2CC2)nc2ccccc12)NCc1ccc2c(c1)OCO2,-9%,-6%,0%
COc1ccc(-c2cc(=O)c3c(O)c(OC)c(O)cc3o2)cc1,10µM*,·,?
Cc1ccc(NC(=O)CSc2nnc(-c3cccnc3)n2-c2ccc(C)cc2)cc1,?,-3%,?
O=C(NC(=S)Nc1ccc(CN2CCOCC2)cc1)c1ccccc1[N+](=O)[O-],-5%,-1%,-26%
CN(C(=S)NC(=O)Cc1ccccc1)c1ccccc1,?,4%,10µM*
CN(C)c1ncc2nc(-c3ccccc3)c(=O)n(C3CC3)c2n1,-11%,-3%,-3%
CC1(C)CC(C)(O)N(Cc2ccccc2)C(=S)N1 (stereo unspecified),16µM*,-1%,13µM*
C=CCN(C(=O)CSC1=NC(=O)CN1C(C)=O)c1nc(C)c(-c2ccccc2)s1,?,2%,13µM*
Cc1ccc(C(=O)CC(=O)c2cc(Cl)ccc2O)cc1,10µM*,18%,?
COc1ccc(C)cc1-n1c(=O)c2ccccc2c2ccccc2c1=O,3%,8%,-24%
CN(CC(=O)Nc1c(Cl)cccc1Cl)C(=O)CCC1CCCC1,11µM*,·,-56%
SMILES,VP16 counter,Luc counter,RORg inh
C#CCOc1ccc(/C=C2/C(=O)N(c3cccc(C(=O)O)c3)N=C2C)cc1OC,-4%,·,27%
CCCCc1cc(=O)oc2c3c(cc(OCC(=O)NCCCO)c12)OC(C)(C)CC3,-23%,·,-2%
CCOC(=O)/C(C#N)=C\C1=C(N2CCOCC2)CC(C)(C)OC1,3%,0%,-29%
Cc1scc(C(=O)N/N=C/c2ccco2)c1C,-5%,0%,-38%
COc1ccc(-c2nnc(Nc3nc4c(OC)cccc4s3)o2)c(OC)c1,?,0%,1.6µM*
Cc1ccc(S(=O)(=O)NCCS(=O)(=O)N2CCN(c3ccccc3)CC2)cc1,-10%,·,15%
O=C(c1cc(Cl)cc(Cl)c1)N1CCN(c2cc(C(F)(F)F)nc3ccccc23)CC1,3%,·,3%
O=C(/C=C/c1ccc(O)cc1)c1cccs1,-3%,5.6µM*,14µM*
COC(=O)c1ccc(NC(=S)NCc2ccco2)cc1,-6%,4%,?
COc1ccccc1-n1c(-c2cc(-c3ccc(F)cc3)n[nH]2)n[nH]c1=S,-3%,0%,7.9µM*
S=C(NCCc1ccccn1)NC1CCCCC1,-90%,0%,13µM*
C/C(=N\NC(=O)c1cccc([N+](=O)[O-])c1)c1cccc(NC(=O)C2CC2)c1,-8%,-1%,-36%
CCN1/C(=C(\O)c2ccccc2)C(=O)c2ccccc2S1(=O)=O,?,-3%,10µM*
CCCCCCCCCCCCCC(=O)N[C@H](C)[C@@H](O)c1ccccc1,3%,0%,-8%
[ClH+][Cu][ClH+].[Cu].[OH2+]c1ccc2ccccc2c1CN1CCCCC1.[OH2+]c1ccc2ccccc2c1CN1CCCCC1,·,-7%[7.66 µM],·
CCn1c(C)c(C(C)=O)cc(C#N)c1=O,3%[10 µM],0%,0%
CO[C@H]1COC(=O)[C@H](C)NC(=O)C/C=C\[C@@H](C)[C@H](OC)COC(=O)[C@@H](OCc2ccccc2)/C=C\[C@@H]1C,-4%[10 µM],·,-10%[10 µM]
